This is an account of results in PubChem BioAssay AID624483 (NMMLSC, 2012).

Screen size: about 360,000 compounds; about 11,000 (3.1%) were called active. Not shown: some 2% with an inconclusive outcome. This is one part of a sample in which actives are shown more often than they occur. Cut-off read from the data, not from the text of the source: active = fluorescence intensity above about 16000; inconclusive = no clear call, values can overlap the other calls; inactive = below that.

This test can be described thus: compound fluorescence in toxin protease inhibitor counterscreen, primary screen, artefact control for toxin protease inhibitor project, biochemical, multiplex microsphere, HTS (AID 624483). Particulars: compound autofluorescence counterscreen, microsphere flow cytometry; hits give high values.
For the compound `O=C(NCc1ccc(F)cc1F)[C@@H]1CCCN1C(=O)[C@@H]1CCCN1C(=O)c1cccc(Cl)c1`, the fluorescence intensity was 6340 (inactive).
As for `COc1ccc(C2=Nc3ccccc3NC(=O)C2N(C(=O)c2cc3ccccc3[nH]2)c2ccccc2)cc1` (centres undefined), the fluorescence intensity was 6050 (inactive).
Consider `CC1(C(=O)NS(=O)(=O)c2cccc(F)c2)CCN1C(=O)c1cccc2ccccc12` (centres undefined), for which the fluorescence intensity was 2920 (inactive).
The figure for `CCc1ccc2c(c1)NC(=O)C2(C)Cc1ccc(OC(F)(F)F)cc1` (centres undefined) is 2900 (inactive).
The figure for `O=C1c2ccccc2-c2ncnc3c(N4CCOCC4)cc(N4CCOCC4)c1c23` is 4380 (inactive).
Turning to `CC/C(C)=N/Nc1nc2sc3c(c2c(=O)[nH]1)CC(C)(C)OC3`, the fluorescence intensity is 3170 (inactive).
For `CC1CCN(Cc2nc(-c3ccc(Cl)cc3)no2)CC1`, the fluorescence intensity is 6270 (inactive).
`O=C(Nc1ccccc1)c1ccccc1Br`: the fluorescence intensity was 3570 (inactive).
In the case of `Cc1nnsc1C(=O)Nc1cccc(Cl)c1C`, the fluorescence intensity was 4480 (inactive).
The figure for `O=S(=O)(NC1CCCCC1)c1ccc(F)c2ccccc12` is 17400 (active).
`CCn1c(SCC(=O)Nc2cc(C)c(Cl)cc2OC)nnc1-c1ccco1`: the fluorescence intensity is 5870 (inactive).
On to `CC(=O)Nc1ccc(S(=O)(=O)N2CCN(CCCOc3cc(C)ccc3C)CC2)cc1`, for which the fluorescence intensity was 11400 (inactive).
On to `CCc1ccc(-c2nnn(Cc3nn[nH]n3)n2)cc1`, for which the fluorescence intensity is 20100 (active).
The same measure for `COc1ccc(C(=O)N2CCCCC2c2cc(C(=O)Nc3ccccc3)no2)cc1` (centres undefined): 3670 (inactive); for `CCCCOCCCNC(=O)C[C@@H]1C[C@@]2(C(=O)OC)CCCCC=C2N(CCC2=CCCCC2)C1=O`: 6000 (inactive).
Regarding `CCCNC(=O)C1(C)CCN(C(=O)c2cc(F)ccc2C)C1` (centres undefined), the fluorescence intensity is 3600 (inactive).
Regarding `CC(=O)c1ccc(-n2nnnc2SCC(=O)N2CCN(C(=O)c3ccco3)CC2)cc1`, the fluorescence intensity was 2310 (inactive).
The figure for `Cc1ccccc1/[N+]([O-])=C/c1ccncc1` is 3600 (inactive); for `CN(Cc1nc2ccccc2s1)C(=O)c1ccc(F)cc1` it is 3850 (inactive).
As to `CC(=O)Nc1cccc(OCC(=O)/C=C2\N(C)c3ccccc3C2(C)C)c1`, the fluorescence intensity is 3790 (inactive).
As for `OC[C@@H]1CN(Cc2ccc(F)cc2)C[C@H](n2cnc3c(NC4CCCC4)ncnc32)O1`, the fluorescence intensity is 3760 (inactive).
As for `Cc1ccc(S(=O)(=O)c2ccc(Cl)cc2)cc1S(=O)(=O)NC(C(=O)O)C(C)C` (centres undefined), the fluorescence intensity is 1970 (inactive).
Consider `CN(Cc1ccccc1)C(=O)C(=O)c1cn(CC(=O)N2CCCC2)c2ccccc12`, for which the fluorescence intensity is 5870 (inactive).
Turning to `COc1ccc(CN2CCN(Cc3ccc(OC)c(OC)c3OC)CC2)cc1`, the fluorescence intensity was 3740 (inactive).
Consider `O=C(COC(=O)c1ccccc1C(=O)c1ccccc1)c1ccco1`, for which the fluorescence intensity was 23700 (active).
The same measure for `Cc1nc(-c2ccccc2)cn2c1nc1ccccc12`: 2360 (inactive); for `C=CCNC(=O)c1ccccc1SCc1c(C)noc1C`: 5700 (inactive).
`CC(=O)c1c(O)n(C2CCCCCC2)c(=O)[nH]c1=O`: the fluorescence intensity is 2970 (inactive).
Turning to `O=c1c2ccccc2nnn1CSc1nnnn1-c1ccccc1`, the fluorescence intensity was 16800 (active).
Consider `Cc1cc(Br)ccc1SCC(=O)OCC(=O)NCc1ccc2c(c1)OCO2`, for which the fluorescence intensity is 2190 (inactive).
As for `Cc1ccc(C(NC(=O)C2CCN(CCOc3ccc(Cl)cc3Cl)CC2)c2ccccn2)cc1` (centres undefined), the fluorescence intensity was 3690 (inactive).
As to `CN(C)/C=C/c1c(C#N)c(=O)ncn1Cc1ccccc1`, the fluorescence intensity was 22600 (active).
`Cc1ccccc1CS(=O)(=O)CC1(O)CCN(C(=O)c2cccc(C(F)(F)F)c2)CC1`: the fluorescence intensity is 20100 (active).
Regarding `CC1(C)CC(=O)C=C(c2ccccc2CO)C1=O`, the fluorescence intensity was 3370 (inactive).
`CCOC(=O)N1CCN(C(=O)Cc2ccc(-n3c(=S)[nH]c4ccccc4c3=O)cc2)CC1`: the fluorescence intensity was 10600 (inactive).
As for `COCCn1c(SCC(=O)Nc2cc(Cl)ccc2OC)nc2c(c1=O)SC(C)C2` (centres undefined), the fluorescence intensity is 4110 (inactive).
The same measure for `CCNc1nc(NC(C)C)nc(OCCOC(=O)c2ccccc2)n1`: 22900 (active); for `COc1ccc(CNC(=O)c2ccc(-c3cccnc3)c3ccoc23)cc1OC`: 3080 (inactive); for `Cc1cc2c(cc1C)N1C(=O)c3cc4ccccc4cc3NC(=O)C1C(=O)N2` (centres undefined): 5850 (inactive).
Turning to `CCOC(=O)[C@]12CCCC=C1N(Cc1cccc3ccccc13)C(=O)[C@H](CC(=O)NCC13CC4CC(CC(C4)C1)C3)C2`, the fluorescence intensity was 5880 (inactive).
On to `COC(=O)[C@H](CC(C)C)NC(=O)N1CCCCC1C` (some centres undefined), for which the fluorescence intensity was 6670 (inactive).
Turning to `Cc1oc(-c2ccccc2F)nc1CS(=O)(=O)CC(=O)NCCCN(C)C1CCCCC1`, the fluorescence intensity was 17000 (active).
For the compound `O=C(c1noc2c1CCCC2)N1CCc2ccccc2C1`, the fluorescence intensity is 3010 (inactive).
The same measure for `Cc1ccccc1-c1csc(C(O)c2cccc(Cl)c2)n1` (centres undefined): 3550 (inactive).
The figure for `CC1(C)CC(=O)C=C(NCc2ccncc2)C1` is 16700 (active); for `CC(C)CCn1cnc2c1c(=O)n(CC(=O)NC(N)=O)c(=O)n2Cc1ccccc1` it is 3800 (inactive); for `COc1ccc(C)cc1NC(=O)CSc1ccc(Cl)cc1` it is 2540 (inactive).
The same measure for `Cc1ccc(-c2noc(CN3CCN(Cc4ccccc4)CC3)n2)cc1`: 23500 (active); for `Cc1cc(C)c(C)c(S(=O)(=O)Nc2cccnc2)c1C`: 6330 (inactive); for `CO/N=C/c1ccc(N2CCN(C(=O)c3cccc(Cl)c3)CC2)c([N+](=O)[O-])c1`: 22700 (active).
As to `CCCc1cc(=O)oc2c(C)c(OCC(=O)Nc3ccccn3)ccc12`, the fluorescence intensity was 4420 (inactive).
In the case of `COc1ccc(CN2CC(C(=O)NC3CCCCC3)CC2=O)cc1` (centres undefined), the fluorescence intensity was 4380 (inactive).
As to `CCNC(=O)C1(C)CCCN1C(=O)c1ccc(N(C)C)cc1` (centres undefined), the fluorescence intensity was 4040 (inactive).
Turning to `Cc1ccccc1CSc1nnc(-c2cccnc2)n1N`, the fluorescence intensity is 2660 (inactive).
Regarding `CC1CCN(S(=O)(=O)c2ccc(S(=O)(=O)NCc3cccnc3)cc2)CC1`, the fluorescence intensity is 4180 (inactive).
Turning to `Cc1ccc(-n2c(SCC(=O)Nc3ccc4c(c3)OCO4)nnc2-c2ccccn2)cc1`, the fluorescence intensity is 9860 (inactive).
The figure for `Cc1ccc(N2CCN(/N=C/c3cccs3)CC2)cc1` is 15100 (inactive); for `CCOc1ncccc1C(=O)OCC(=O)N1c2ccccc2CC1C` (centres undefined) it is 3090 (inactive).
For `CCn1ncc(C2=NOC(C(=O)N3CCN(c4ccccc4)CC3)C2)c1C` (centres undefined), the fluorescence intensity is 9650 (inactive).
